Results published in PubChem BioAssay.
Activity calls are given as the source filed them. Unless noted, the rule behind the calls is not given here.

Legend:
[1] = HepG2 liver cancer cell viability effects, profiling panel, resazurin fluorescence, 24 h, PK04 Diversity Set (AID 1172); conditions: higher = more signal; note: test concentration not given here
[2] = basal S. cerevisiae growth modulation, no modifier, primary screen, OD600, strain BY4716, 24 h, basal condition (AID 1173); conditions: OD600, 24 h, higher = more signal, called active from +8 up or from −8 down
[3] = MM1S myeloma cell viability, profiling panel, resazurin fluorescence, basal, 24 h, PK04 Diversity Set (AID 1174); conditions: higher = more signal, called active from +8 up or from −8 down;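 note: MM1S multiple myeloma cell line; test concentration not given here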
[4] = biological target: Dihydroorotate dehydrogenase (quinone), mitochondrial (Plasmodium falciparum (isolate 3D7)) (UniProt Q08210); test: PfDHODH enzyme inhibitors, primary screen, biochemical, C-terminal His tag, absorbance 600 nm (AID 1175); conditions: DCIP absorbance 600 nm, higher = more signal, called active from +8 up or from −8 down;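 note: recombinant parasite enzyme with a five histidine tag at its C terminus; test concentration not given here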
Sequence of Dihydroorotate dehydrogenase (quinone), mitochondrial (Plasmodium falciparum (isolate 3D7)) (Q08210 whole entry, looked up): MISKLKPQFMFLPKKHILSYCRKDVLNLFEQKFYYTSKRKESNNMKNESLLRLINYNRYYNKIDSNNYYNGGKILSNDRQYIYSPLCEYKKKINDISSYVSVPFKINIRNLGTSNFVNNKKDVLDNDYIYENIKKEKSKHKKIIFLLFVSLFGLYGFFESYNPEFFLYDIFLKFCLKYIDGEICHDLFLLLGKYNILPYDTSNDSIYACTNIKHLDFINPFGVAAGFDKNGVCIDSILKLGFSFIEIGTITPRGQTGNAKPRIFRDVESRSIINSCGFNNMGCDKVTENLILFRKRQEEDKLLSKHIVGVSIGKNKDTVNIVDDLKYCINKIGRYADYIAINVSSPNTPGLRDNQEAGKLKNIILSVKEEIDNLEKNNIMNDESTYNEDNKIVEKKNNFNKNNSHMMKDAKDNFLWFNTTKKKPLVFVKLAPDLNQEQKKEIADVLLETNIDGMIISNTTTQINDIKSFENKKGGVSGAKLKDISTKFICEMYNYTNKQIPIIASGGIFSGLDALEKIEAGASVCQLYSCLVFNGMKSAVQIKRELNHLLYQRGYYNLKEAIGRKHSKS

[5] = P. aeruginosa biofilm formation inhibitors, primary screen, strain PAO1, LB-PBS medium, absorbance 600 nm (AID 1176); note: test concentration not given here; conditions: P. aeruginosa PAO1 growth/biofilm, A600, 12 h; higher = more signal
[6] = S. cerevisiae RM11-1a growth modifiers, primary screen, strain RM11-1a, OD600, basal, 24 h (AID 1177); conditions: OD600, 24 h, higher = more signal, called active from +8 up or from −8 down;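 note: cultures grown under basal conditions with no added stressor; test concentration not given here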
[7] = E. coli acrAB mutant growth effects, primary screen, E. coli filamentation inducers, strain DRC39, OD650, 24 h (AID 1178); conditions: higher = more signal, called active from +8 up or from −8 down;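 note: growth measured as culture turbidity by optical density at 650 nm; test concentration not given here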
[8] = E. coli acrAB mutant growth effects, primary screen, E. coli filamentation inducers, strain DRC39, OD650, 48 h (AID 1179);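 note: screen aims at cell division blockers that make cells filament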; conditions: E. coli DRC39 delta-acrAB growth, higher = more signal, called active from +8 up or from −8 down
[9] = RPMI8226 myeloma cell viability, profiling panel, resazurin fluorescence, basal, 24 h, PK04 Diversity Set (AID 1180); conditions: higher = more signal;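 note: RPMI8826 multiple myeloma cell line at 5000 cells per well; test concentration not given here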
[10] = biological target: E3 ubiquitin-protein ligase XIAP (Homo sapiens) (UniProt P98170); test: XIAP binders, primary screen, biophysical, small-molecule microarray, fluorescence 635 nm (AID 1181); conditions: small-molecule microarray binding, higher = more signal;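 note: score merges 667 nm emission and signal to noise over triplicate slides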
Sequence of E3 ubiquitin-protein ligase XIAP (Homo sapiens) (P98170 whole entry, looked up): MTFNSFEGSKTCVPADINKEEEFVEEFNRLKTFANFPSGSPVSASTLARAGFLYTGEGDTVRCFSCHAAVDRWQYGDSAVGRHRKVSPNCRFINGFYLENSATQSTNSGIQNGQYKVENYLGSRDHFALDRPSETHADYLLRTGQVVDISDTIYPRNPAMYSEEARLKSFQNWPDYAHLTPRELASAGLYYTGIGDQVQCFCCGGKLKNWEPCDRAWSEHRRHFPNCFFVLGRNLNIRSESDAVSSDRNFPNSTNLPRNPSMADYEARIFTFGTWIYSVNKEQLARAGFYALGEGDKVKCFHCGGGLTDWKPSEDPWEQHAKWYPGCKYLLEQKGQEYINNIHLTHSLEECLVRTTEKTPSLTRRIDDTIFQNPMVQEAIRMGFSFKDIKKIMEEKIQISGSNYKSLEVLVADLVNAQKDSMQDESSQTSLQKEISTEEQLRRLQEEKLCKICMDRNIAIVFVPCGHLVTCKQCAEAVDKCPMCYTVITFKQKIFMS

Structure (SMILES)	z-score [1]	z-score [2]	z-score [3]	composite z-score [4]	z-score [5]	z-score [6]	z-score [7]	z-score [8]	z-score [9]	composite z-score [10]
CN(C)CCCNC(=O)[C@@]1(Cc2ccccc2I)c2ccccc2C(=O)N(Cc2ccccc2)[C@H]1c1ccc(CO)cc1	-3.78	-3.24 (inactive)	-0.892 (inactive)	-0.19 (inactive)	0.292 (inactive)	0.209 (inactive)	0.0574 (inactive)	0.252 (inactive)	-1.89	0.24
C=C(CCCC)C(=O)CC[C@H](OC(=O)c1cccnc1)c1ccc(CO)o1	-0.476	-1.58 (inactive)	-0.464 (inactive)	-0.826 (inactive)	1.45 (inactive)	-0.497 (inactive)	-0.47 (inactive)	-0.34 (inactive)	-0.643	0.0343
CCCCC(=C=CC[C@@H](O)c1ccc(OCCO)cc1)C[C@@H](O)c1ccccn1	-0.517	-1.12 (inactive)	-0.769 (inactive)	-8.71 (active)	0.932 (inactive)	0.43 (inactive)	0.753 (inactive)	0.239 (inactive)	-0.541	0.133
NC(=O)NCC#Cc1ccc2c(c1)[C@]1(C(=O)N2)[C@H](C(=O)N2CCCCCCC2)[C@H]2C(=O)O[C@H](c3ccccc3)[C@H](c3ccccc3)N2[C@@H]1c1ccc(O)cc1	0.0542	0.319 (inactive)	0.678 (inactive)	0.246 (inactive)	1.92 (inactive)	0.0562 (inactive)	0.271 (inactive)	-0.194 (inactive)	-0.018	0.751
C=C(C(=O)CC[C@@H](OC(C)=O)c1cccc(OCCO)c1)C(C)C	-1.1	-1.03 (inactive)	-0.353 (inactive)	-0.842 (inactive)	0.26 (inactive)	1.11 (inactive)	-1.29 (inactive)	-1.06 (inactive)	0.173	0.686
C=CCOC(=O)[C@H]1[C@@H]2C(=O)O[C@@H](c3ccccc3)[C@@H](c3ccccc3)N2[C@@H](c2ccc(OCCOC(=O)[C@@H]3C[C@@H]4C(=O)N[C@@H](Cc5ccccc5)C(=O)N4[C@@H]3c3ccc(O)cc3)cc2)[C@]12C(=O)Nc1ccccc12	-0.648	1.45 (inactive)	-0.292 (inactive)	-0.139 (inactive)	3.66 (inactive)	0.818 (inactive)	-0.631 (inactive)	-0.282 (inactive)	-0.309	0.144
CC(C)(C)OC(=O)CC[C@]1(C(N)=O)N=C(c2ccc(OCCCO)cc2)O[C@H]1c1ccccc1CN=[N+]=[N-]	0.0283	0.632 (inactive)	0.455 (inactive)	0.369 (inactive)	-0.568 (inactive)	1.55 (inactive)	2.09 (inactive)	0.64 (inactive)	0.282	0.108
COc1ccc(NN2C(C(O)c3cc(C(F)(F)F)cc(C(F)(F)F)c3)C=CC3C(=O)N(C4CCCCC4)C(=O)C32)cc1 (stereo not given)	0.392	0.275 (inactive)	0.0147 (inactive)	-0.0132 (inactive)	1.21 (inactive)	-0.0874 (inactive)	-0.587 (inactive)	0.372 (inactive)	0.283	-0.0669
O=C1C2C=CC(C(O)c3cccs3)N(Nc3ccccc3)C2C(=O)N1c1ccccc1 (stereo not given)	-1.51	-3.05 (inactive)	-0.334 (inactive)	-0.116 (inactive)	1.06 (inactive)	-0.272 (inactive)	0.0187 (inactive)	-0.952 (inactive)	-0.717	0.0537
COc1cc2c(cc1O)C(C1CC1)N(Cc1ccc([N+](=O)[O-])o1)CC2 (stereo not given)	-0.145	-1.49 (inactive)	-0.0144 (inactive)	-4.24 (inactive)	0.0898 (inactive)	-0.346 (inactive)	-0.698 (inactive)	-0.821 (inactive)	0.211	0.234
COc1ccc([Si](C)(C)[C@@H]2[C@@H](CCO)O[C@]3(C(=O)N(Cc4ccccc4)c4ccc(N5C(=O)c6ccccc6Oc6ccccc65)cc43)[C@H]2C)cc1	1.09	1.84 (inactive)	-1.3 (inactive)	-0.641 (inactive)	0.225 (inactive)	3.88 (inactive)	0.727 (inactive)	0.435 (inactive)	-1.81	-0.157
CCC(CC)C(O)C1C=CC2C(=O)N(C)C(=O)C2N1N1CCCCC1 (stereo not given)	-0.735	-0.0172 (inactive)	-1.21 (inactive)	-1.17 (inactive)	0.571 (inactive)	-0.266 (inactive)	-0.652 (inactive)	-0.686 (inactive)	-1.12	0.167
COCCn1c(C(=O)N2CCCC2)cc2c1C[C@H]1CN(C(=O)c3ccccc3)[C@@](Cc3ccccc3)(C(=O)OC)[C@@H]21	-0.171	0.859 (inactive)	-0.738 (inactive)	0.132 (inactive)	0.535 (inactive)	1.41 (inactive)	-0.16 (inactive)	-0.0447 (inactive)	-0.923	0.369
CC(C)C[C@@H]1NC(=O)[C@H]2C[C@@H](C(=O)NCCCCCNC(=O)CS)[C@@H](c3ccc(O)cc3)N2C1=O	-2.15	0.131 (inactive)	-0.297 (inactive)	0.204 (inactive)	0.767 (inactive)	0.665 (inactive)	-0.117 (inactive)	-0.942 (inactive)	-0.57	-0.0577
CC(C)=CCN(C(=O)C#Cc1ccccc1)[C@H](CO)c1ccccc1	-3.85	-0.192 (inactive)	-5.79 (inactive)	0.885 (inactive)	-0.0218 (inactive)	3.26 (inactive)	0.163 (inactive)	-2.57 (inactive)	-5.82	0.165
NCCCC[C@@H]1NC(=O)[C@H]2C[C@@H](C(=O)NCc3ccc(F)cc3)[C@@H](c3ccc(O)cc3)N2C1=O	0.175	1.15 (inactive)	0.247 (inactive)	-0.17 (inactive)	0.174 (inactive)	1.02 (inactive)	0.207 (inactive)	-0.277 (inactive)	0.191	0.226
COCC(=C=CC[C@@H](O)c1cccc(OCCO)c1)C[C@@H](O)COCc1ccccc1	0.744	-0.353 (inactive)	0.629 (inactive)	-2.13 (inactive)	0.13 (inactive)	-2.24 (inactive)	0.481 (inactive)	0.392 (inactive)	0.629	1.16
CN(C)C(=O)[C@]1(Cc2ccccc2)N=C(c2ccc(OCCCO)cc2)O[C@@H]1c1ccccc1	0.0784	-1.32 (inactive)	0.324 (inactive)	0.179 (inactive)	-0.304 (inactive)	0.597 (inactive)	-0.809 (inactive)	-0.591 (inactive)	-0.247	0.125
COc1cc2c(cc1O)C(c1ccc(CN3CCCC3)cc1)N(Cc1ccc([N+](=O)[O-])o1)CC2 (stereo not given)	-0.274	-0.547 (inactive)	-0.727 (inactive)	-0.412 (inactive)	0.0898 (inactive)	0.0464 (inactive)	-0.79 (inactive)	-0.259 (inactive)	-0.437	0.0537
COc1ccc(C#Cc2ccc3c(c2)[C@]2(C(=O)N3)[C@H](C(=O)Nc3nc4ccccc4s3)[C@H]3C(=O)O[C@H](c4ccccc4)[C@H](c4ccccc4)N3[C@@H]2c2ccc(OCCO)cc2)cc1	0.839	2.43 (inactive)	-0.625 (inactive)	-22.3 (active)	2.93 (inactive)	2.53 (inactive)	0.544 (inactive)	0.196 (inactive)	-0.639	0.0849
COCCOC(=O)N1C(=O)[C@@]2(c3cc(C#CCC(C(=O)OC)C(=O)OC)ccc31)[C@H](C(=O)N1CCc3cc(OC)c(OC)cc3C1)[C@H]1C(=O)O[C@H](c3ccccc3)[C@H](c3ccccc3)N1[C@@H]2c1ccc(O)cc1	0.227	0.541 (inactive)	-0.0494 (inactive)	-0.0728 (inactive)	-0.0757 (inactive)	1.34 (inactive)	0.992 (inactive)	0.199 (inactive)	-0.888	-0.0034
COc1ccc(CCNC(=O)[C@@]2(Sc3ccc(C)cc3)CC(=O)N(Cc3cc(C(F)(F)F)cc(C(F)(F)F)c3)[C@@H]2c2ccc(CO)cc2)cc1	-0.392	-1.01 (inactive)	-0.378 (inactive)	-0.61 (inactive)	0.112 (inactive)	-0.83 (inactive)	0.0664 (inactive)	-0.331 (inactive)	-0.395	0.536
C=C(/C(=C/C[C@H](OC(=O)c1ccncc1)c1ccccc1OCCO)c1cc(C(=O)OC)ccc1OC)C(C)C	0.456	0.0223 (inactive)	-0.493 (inactive)	-4.24 (inactive)	0.297 (inactive)	0.0488 (inactive)	-0.822 (inactive)	-0.869 (inactive)	0.956	-0.0478
